Compound activity as filed in PubChem.
Compounds with a hit are over-represented: about 12% of the library has one in this group of screens.
JMJD2A Tudor inh – inhibitors of human JMJD2A Tudor domain; O75164; AlphaScreen JMJD2A-Tudor / H3K4me3 peptide binding; Potency, µM (top dose mostly 114 µM), actives largely listed as inhibitors; 390,000 tested, 4.4% active; AID 504339; also: nearly all actives have a fitted effect of over 50% in size
Sfp PPTase inh – inhibitors of Bacillus subtilis Sfp phosphopantetheinyl transferase | Biochemical Sfp PPTase activity, qHTS | Q9F4F7 | 310,000 tested, 3.5% active | Potency, µM, usual class: inhibitors | AID 1490;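 also: the enzyme is Sfp with the accession as filed and its product quenches rhodamine fluorescence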
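Fluorescence-quenching assay: 15 nM Sfp-PPTase preincubated 15 min at room temperature with compound, then 5 uM rhodamine-CoA and 12.5 uM BHQ-2-labelled YbbR peptide added. Fluorescence (ex 525/em 598 nm) read at start and after 30 min; difference gives rate.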
HP1b binding inh – blocks HP1-beta chromodomain binding to methylated histone tails | P83916 | AlphaScreen HP1-beta / biotin-H3K9me3 peptide binding | Potency, µM (top dose mostly 114 µM), hits mostly inhibitors | 390,000 tested, 0.56% active | AID 540317; also: nearly all actives have a fitted effect of over 70% in size
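AlphaScreen: HP1-beta (50 nM) preformed 30 min with biotin-H3(1-18)K9me3 peptide (50 nM) in PBS pH 7.4, 0.01% Tween-20. Compound added for 30 min at RT, then streptavidin donor/nickel chelate acceptor beads (10 ug/mL) for 30 min.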
G9a inh – blocks human histone lysine methyltransferase G9a | Q96KQ7 | G9a H3K9 monomethylation, AlphaScreen, 2 h | 350,000 tested, 8.8% active | Potency, µM (titrated, usually from 102 µM), usual class: inhibitors | AID 504332; also: nearly all actives have a fitted effect of over 75% in size
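AlphaScreen detection with an anti-monomethyl H3K9 antibody quantified product after a 2 h room-temperature reaction containing 500 nM biotinylated H3K9 peptide, 20 µM SAM and 20 nM enzyme, which had been preincubated 15 min with compound.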
BAZ2B inh – BAZ2B (human) inhibition. Potency, µM (top dose mostly 114 µM), most hits filed as inhibitors. 360,000 tested, 4.4% active. AlphaScreen BAZ2B-H3K14Ac peptide displacement. AID 504333; also: nearly all actives have a fitted effect of over 60% in size
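BAZ2B (50 nM) with biotin-H3(5-23)K14Ac peptide (50 nM) in PBS pH 7.4, 0.01% Tween-20, preformed 30 min, then compound 30 min at room temperature; top concentration 110uM. AlphaScreen streptavidin donor/nickel chelate acceptor beads (10 ug/mL final), 20 min dark, signal read.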
A number is an active result; . = inactive; ? = inconclusive; / = no result shown; [ ] = another dose, or the depositor's remark. Calls follow the shape of the dose curve; as a rule, active = well fitted curve in the direction sought with a large enough effect; inconclusive = small, poorly fitted or top-dose-only effect, or another doubt; inactive = no such curve, though single readings can be large; an effect the other way counts as inactive or inconclusive.

SMILES	JMJD2A Tudor inh	Sfp PPTase inh	HP1b binding inh	G9a inh	BAZ2B inh
CCOC(=O)N/N=C1/C[C@@H](O)[C@@H](O)[C@@H]2[C@H]3C(=O)N(c4ccc(F)cc4F)C(=O)[C@@H]3CC[C@H]12	/	.	/	/	/
O=C(N/N=C/c1ccoc1)c1ccccc1	.	.	.	.	56µM
CO[C@H]1COC(=O)C/C=C\[C@H](C)[C@H](OC)COC(=O)[C@@H](C)COC(=O)C/C=C\[C@@H]1C	/	.	/	/	/
CC(=O)NCCNc1ncnc2ccc(-c3ccccc3C)cc12	/	.	/	.[0.501 µM]	/
Cc1ccc2oc3c(c(=O)c2c1)C(c1ccc(F)cc1)N(CCCN1CCOCC1)C3=O (configuration not stated)	/	?	/	45µM	.
CCc1ccccc1Nc1nc2ccccc2n2cnnc12	.	/	.	.	.
C=CCn1c(CSc2nc3ccccc3s2)n[nH]c1=S	50µM	.	.	4.5µM	.
CCC(=O)N1CCc2cc(Br)cc(S(=O)(=O)Nc3ccccc3C(=O)OC)c21	.	/	.	.	.
COc1ccc(N(C(=O)c2cccc(C)c2)S(=O)(=O)c2ccc3c(c2)n(C)c(=O)n3C)cc1	.	/	.	?	?
C/C=C/Cn1c(SCCCc2ccccc2)nc2c1c(=O)[nH]c(=O)n2C	.	.	.	45µM	.
Cc1cccn2c(/C=N/OCc3cccc(F)c3)c(-c3ccc(Cl)cc3)nc12	.	.	.	.[0.0925 µM]	.
CN1CC=C2C(C#N)=C(N)C(C#N)(C#N)[C@H](c3ccoc3)[C@H]2C1	.	.	.	40µM	.
COc1ccc(CN=Cc2c(C(F)(F)F)[nH][nH]c2=O)cc1	79.4µM	.	.	.	.
CCc1ccc(C2C(C(=O)Nc3ccccc3OC)=C(C)Nc3nc(SCc4ccccc4)nn32)cc1 (configuration not stated)	.	/	.	.	.
CCOc1ccc(N2CC(=O)N/C2=N\c2nc(C)cc(C)n2)cc1	?	.	.	56µM	.
O=C(NNS(=O)(=O)c1ccc([N+](=O)[O-])cc1)C(=O)Nc1cccc(C(=O)O)c1	?	40µM	.	8.9µM	56µM
COc1cc(/C=N/NC(=O)c2ccc3c(c2)OCCO3)c(Br)c(Br)c1O	.	.	.	44.7µM	.
O=C1CC(NNc2ccccc2)C(=O)N1c1ccccc1 (configuration not stated)	.	.	.	8.9µM	.
COc1ccc(-c2nc(-n3c(C)c(C(C)=O)c(C(C)=O)c3C)sc2C)cc1	?	.	.	?	?
CCc1nc2ccccc2n1CC(=O)OCC(=O)N(CC(C)C)c1c(N)n(Cc2ccccc2)c(=O)[nH]c1=O	.	/	.	56µM	.
CCCCOC(=O)c1ccc(NC(C)=O)cc1	.	.	.	.	.
O=c1[nH]c([N+](=O)[O-])nn1C(c1ccccc1)c1ccccc1	.	.	.	.[2.33 µM]	.
O=S(=O)(Nc1ccc(Br)cc1)c1cccc2nonc12	.	.	.	79.4µM	.
CO[C@@H]1COC(=O)[C@@H](C)NC(=O)C/C=C\[C@@H](C)[C@H](NS(=O)(=O)c2ccc(C)cc2)COC(=O)[C@H](C)NC(=O)C/C=C\[C@H]1C	/	.	/	/	/
Nn1c(SCC(=O)NCCc2ccc(F)cc2)nnc1C1CCCCC1	.	/	.	.[12.7 µM]	.
SMILES	JMJD2A Tudor inh	Sfp PPTase inh	HP1b binding inh	G9a inh	BAZ2B inh
CC(CNC(=O)c1cc(-c2ccccc2)n[nH]1)c1ccccc1 (configuration not stated)	.	/	.	.	.
CCc1nc2ccc(C(=O)NCCc3ccc(SC)cc3)cc2nc1CC	.	/	.	.	.
COC(=O)[C@H](COC(C)(C)C)NC(=O)O[C@@H]1Cc2cc(Br)ccc2O[C@H]1c1cccc(OC)c1	/	.	/	/	/
Cc1ccc(NS(=O)(=O)c2cccc3nsnc23)cc1C	.	.	.	.	?
O=C(Nc1ccccc1)Nc1nc(Nc2cc(F)cc(F)c2)nc(NC2CCCC2)n1	.	/	/	/	/
Cc1ccc(S(=O)(=O)N[C@H]2COC(=O)[C@H](C)COC(=O)[C@H](C)NC(=O)C/C=C\[C@H]2C)cc1	/	.	/	/	/
CN(C)c1ccc(C2/C(=C(/O)c3ccccc3)C(=O)C(=O)N2CCCC(=O)O)cc1 (configuration not stated)	?	.	.	?	.
O=C(CCCN1C(=O)/C(=C\c2cccs2)SC1=S)Nc1ccc(C(=O)O)cc1	.	.	.	.	?
COC(=O)c1nc(NC(C)=O)n[nH]1	/	.	/	16µM	.
COC(=O)CNc1n[nH]c(=S)[nH]c1=O	.[11.4 µM]	50µM	.	?	.
CCC(C)C1NC(=O)C(Cc2ccc(O)cc2)NC(=O)C(N)CSSCC(C(=O)N2CCCC2C(=O)NC(CC(C)C)C(=O)NCC(N)=O)NC(=O)C(CC(N)=O)NC(=O)C(CCC(N)=O)NC1=O (configuration not stated)	/	.	/	.[2.33 µM]	/
CCC(=O)c1ccccc1OCCCN1CCC(Cc2ccccc2)CC1	35µM	?	?	40µM	.
O=S(=O)(Cc1ccccc1)N(O)c1ccccc1	.	50µM	.	20µM	?
O=C1CC(Sc2nnc(-c3ccccc3)o2)C(=O)N1c1ccccc1 (configuration not stated)	.	22µM	.	?	.
O=C(NN(C(=O)c1ccccc1)c1cccs1)c1ccccc1	.	/	.	/	/
COc1ccccc1OC1=NS(=O)(=O)c2ccccc21	.[11.4 µM]	.	.	44.7µM	?
c1ccc(-c2ccc(OCCN3CCCC3)cc2)cc1	/	.	/	/	/
CCCOc1ccc(C(=O)Nc2ccc(NC(=O)c3ccccc3)c(C)c2)cc1	.	/	.	?	.
C=CCOc1c(Cl)cc(CNc2ccc(C)c(Cl)c2)cc1OC	/	?	/	.	.
CN(N=O)c1ccc(C=C2C=Cc3ccccc32)cc1	?	/	.	/	/
O=C(NNC(=O)c1cc2cc3ccccc3nc2s1)c1cccc(Cl)c1	50.1µM	.	.	31.6µM	.
FC(F)(F)c1cccc(N2Cc3ccccc3C2)c1	.	.	.	.[0.0925 µM]	.
Cc1ccc(S(=O)(=O)Nc2cc(NC(=O)CN3CCOCC3)ccc2Cl)cc1	.	.	.	?	79µM
O=C(/C=C/c1cccc([N+](=O)[O-])c1)NC(=S)Nc1ccccc1C(=O)O	/	40µM	/	45µM	.
O=C(COC(=O)CCc1c[nH]c2ccccc12)NCc1ccccc1	.	.	.	.	?
COc1ccc(OC)c(/C(C)=N/Nc2ccc(C(=O)O)cc2)c1	.	.	.	14µM	.
CN(C)S(=O)(=O)c1cccc(NC(=O)CNCc2ccccn2)c1	28µM	?	.	/	20µM
O=C(COC(=O)c1cc(-c2ccccc2)nc2c(Cl)cccc12)c1ccc(F)cc1	.	/	.	.	.
